Data reported in PubChem BioAssay AID651821 (The Scripps Research Institute Molecular Screening Center, 2012).
Out of some 370,000 compounds screened, about 4,700 (1.3%) were called active. This is one part of a sample in which actives are shown more often than they occur. Unmarked numbers belong to inactive results.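 The calls were made as follows: active = inhibition above the plate cutoff, the mean of all test compounds on that plate plus 3 SD (cut at about 35% in these data); inactive = the rest.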

Test: small molecules binding CAG repeat RNA – biochemical, fluorescence, primary screen (AID 651821);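 also: 0% = DMSO alone and 100% = 100 µM mitoxantrone as full dye displacement; higher means more dye released from RNA so lower well fluorescence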
Conditions: r(CAG) RNA repeat, TO-PRO-1 dye displacement fluorescence; at 3 µM; stronger effect = higher value
`O=C(N1CCOCC1)N1CC[C@H]2[C@H](CCCN2Cc2ccc(F)cc2)C1` showed an inhibition of -0.35%. `O=C(COC(=O)c1ccc(O)cc1O)NNC(=O)c1cccs1` gave an inhibition of 1.41%. For `Cc1ccc(C(=O)/C=C/Nc2ccc(S(=O)(=O)Nc3onc(C)c3C)cc2)cc1`, the inhibition was 48.3% (active). `Cc1noc(C)c1NC(=O)Nc1ccc2c(c1)C(=O)N([C@H](C)CO)C[C@H](C)[C@H](CN(C)Cc1ccncc1)OCCCC[C@@H](C)O2` showed an inhibition of 6.45%. For `COc1ccc(-n2c(SCC(=O)Nc3ccccc3-c3ccccc3)nnc2-c2cccnc2)cc1`, the inhibition was 0.96%. With `COc1cc(C)c(C)cc1S(=O)(=O)N1CCCc2ccccc21` the inhibition was -3.84%. With `COc1cc(OC)c(S(=O)(=O)Nc2ccccc2C(=O)O)cc1S(=O)(=O)Nc1ccccc1C(=O)O` the inhibition was 63.4% (active). In the case of `CC1(Cc2cccc(C#N)c2)C(=O)Nc2ccc(-c3cccc(C(F)(F)F)c3)cc21` (centres undefined), the inhibition is reported as 2.77%. With `Cc1nnc(NC(=O)Nc2ccc(Cl)c(Cl)c2)s1` the inhibition was 41.7% (active). Work on `CN(C)Cc1cn(-c2ccc(-c3noc4c3C(=O)N(CC(=O)N3CCOCC3)CC4)cc2)nn1` yielded an inhibition of 4.11%. With `COC(=O)c1ccc(C(NC(=O)OCc2ccccc2)/C(F)=C/[C@@H](C)C(=O)O)cc1` (some centres undefined) the inhibition was 7.38%. With `CN(Cc1ccc2nsnc2c1)Cc1nc(Cc2cccc(F)c2)no1` the inhibition was -4.71%. `O=C(CSc1nc2sc3c(c2c(=O)n1-c1ccccc1)CCCC3)NN=Cc1ccc(OCc2ccccc2)cc1` showed an inhibition of 7.65%. With `COc1ccc(-n2c(SCC(=O)Nc3ccc4c(c3)OCCO4)nnc2-c2ccc(Cl)cc2)cc1` the inhibition was 6.74%. For `CCOc1cc(/C=C(\C#N)c2nc(-c3cccs3)c(NC(C)=O)s2)ccc1O`, the inhibition was 37.7% (active). In the case of `CC(=O)c1ccc(NC(=O)C2CC(=O)Nc3nc4ccccc4n32)cc1` (centres undefined), the inhibition is reported as 2.8%. `COc1cccc(NC(=O)COC(=O)c2ccc3ccccc3n2)c1` gave an inhibition of 7.26%. For `COc1ccc(C(=O)C(C)OC(=O)c2cccc(S(=O)(=O)Nc3c(C)n(C)n(-c4ccccc4)c3=O)c2)cc1` (centres undefined), the inhibition was 7.06%. With `CCCc1nc2c([nH]1)C(c1cccnc1)C(C#N)=C(N)O2` (centres undefined) the inhibition was 0.75%. With `CC1CC(C)CN(S(=O)(=O)c2ccc(C(=O)NN3CCOCC3)cc2)C1` (centres undefined) the inhibition was -3.03%. Work on `C/C(CC(=O)N1CCN(C=O)CC1)=N\NC(=O)c1ccc(Br)cc1` yielded an inhibition of 0.43%. For `C=CCN(C)CC#Cc1ccccc1`, the inhibition was -0.11%. In the case of `O=C(O)c1ccccc1/C=N/Nc1ccc(S(=O)(=O)Nc2ccc(Cl)cc2)cc1[N+](=O)[O-]`, the inhibition is reported as 67% (active). With `COc1cc(NC(=O)c2ccccc2NS(=O)(=O)c2ccc(Cl)s2)cc(OC)c1` the inhibition was 84.6% (active).
